Source: PubChem BioAssay (National Center for Advancing Translational Sciences (NCATS))
A selection: hits, their analogues and other compounds. The true share with any hit is near 19%.
TDP1 cell CPT – qHTS for Inhibitors of human tyrosyl-DNA phosphodiesterase 1 (TDP1): qHTS in cells in presence of CPT | 420,000 compounds, 12% hits | Potency, µM (titrated, usually from 46.2 µM), inactives show at the top dose activity change, negative = growth inhibition, usual class: inhibitors | chicken DT40 Tdp1-/-;hTDP1 cells + 20 nM CPT, ATP luminescence, 48 h; note: potency is the fitted concentration of half-maximal effect; nearly all actives have a fitted effect of over 55% in size
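Chicken DT40 Tdp1-/- cells stably complemented with human TDP1 were seeded at 400 cells/well in medium containing 20 nM camptothecin, exposed to pin-transferred compounds, and grown at 37 °C for at least 48 hr. Viability was read as ATP luminescence.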
Giardia kill – Small Molecules that selectively kill Giardia lamblia: qHTS. activity change, % at 7.66 µM, hits read low. Giardia lamblia trophozoite viability. 340,000 compounds, 0.15% hits; in the data active = activity change below about -80%; inconclusive = between about -30% and that limit;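 note: parasites exposed to compound for two days anaerobically before the ATP read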
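Killing of trophozoites was scored by loss of ATP luminescence after a 48 hrs anaerobic exposure to compounds at 37 deg C, using 100 cells per well.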
TDP1 cell noCPT – qHTS for Inhibitors of human tyrosyl-DNA phosphodiesterase 1 (TDP1): qHTS in cells in absence of CPT | DT40 Tdp1-/- hTDP1 cells, no CPT, ATP luminescence, 48 h | AID 686978, 2013 | 420,000 compounds, 15% hits | Potency, µM (series often up to 46.2 µM), for the others: top-dose activity change, negative = growth inhibition, actives largely listed as inhibitors; note: potency is the fitted concentration of half-maximal effect; nearly all actives have a fitted effect of over 55% in size
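Luminescent ATP content (CellTiter-Glo) served as the growth readout. Knockout chicken DT40 cells expressing human TDP1 were exposed to compounds without camptothecin for a minimum 48 hr at 37 °C.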
TDP1 inh – qHTS Assay for Inhibitors of Tyrosyl-DNA Phosphodiesterase (TDP1) | 350,000 compounds, 0.28% hits | Tyrosyl-DNA phosphodiesterase 1 (Homo sapiens), Q9NUW8 | recombinant TDP1, AlphaScreen DNA substrate cleavage | Potency, µM (series often up to 130 µM), for the others: at the highest dose activity change, negative = inhibition, usual class: inhibitors | AID 485290, 2010; note: potency is the fitted concentration of half-maximal effect; nearly all actives have a fitted effect of over 40% in size
Target sequence (Q9NUW8 whole entry, looked up): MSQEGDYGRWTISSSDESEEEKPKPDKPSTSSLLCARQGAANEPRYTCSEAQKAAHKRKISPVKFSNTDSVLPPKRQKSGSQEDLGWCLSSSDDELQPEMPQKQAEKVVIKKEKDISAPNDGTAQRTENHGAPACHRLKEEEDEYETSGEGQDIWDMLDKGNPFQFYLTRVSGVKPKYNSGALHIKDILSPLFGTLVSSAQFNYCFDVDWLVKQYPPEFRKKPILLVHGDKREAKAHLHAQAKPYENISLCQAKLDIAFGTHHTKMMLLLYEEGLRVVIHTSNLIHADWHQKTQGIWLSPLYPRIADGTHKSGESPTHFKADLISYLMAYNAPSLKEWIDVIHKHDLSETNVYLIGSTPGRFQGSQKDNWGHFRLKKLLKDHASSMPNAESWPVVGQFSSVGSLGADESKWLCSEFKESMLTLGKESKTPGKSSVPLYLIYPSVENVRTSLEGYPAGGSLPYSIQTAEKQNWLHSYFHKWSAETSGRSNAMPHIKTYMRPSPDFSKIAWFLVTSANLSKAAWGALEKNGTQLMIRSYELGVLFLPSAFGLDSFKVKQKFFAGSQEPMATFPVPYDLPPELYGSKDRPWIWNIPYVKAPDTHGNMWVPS
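Steps: enzyme plus compound, 15 min RT; add biotin/phosphotyrosine-FITC oligonucleotide (15 nM final), react 5 min; add donor/acceptor beads (10 ug/ml final), 10 min; read AlphaScreen. Tdp1 at 1 nM final.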
ELG1 DNA repair – qHTS screen for small molecules that inhibit ELG1-dependent DNA repair in human embryonic kidney (HEK293T) cells expressing luciferase-tagged ELG1. 330,000 compounds, 2.3% hits. HEK293T ELG1-luciferase reporter, luminescence, 16 h; DNA damage induced by 5-fluorouridine. Potency, µM (series often up to 46.1 µM), without a hit: top-dose activity change, negative = inhibition, most hits filed as inhibitors; note: potency is the fitted concentration of half-maximal effect; nearly all actives have a fitted effect of over 55% in size
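Luminescence from the luciferase reporter, measured 30 min after ONE-Glo reagent at room temperature, was the read-out. Beforehand, 2,000 cells per well were exposed for 16 hr at 37 °C to 5-fluorouridine together with compound or vehicle.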
IL-1B inflam inh – qHTS for Inhibitors of Inflammasome Signaling: IL-1-beta AlphaLISA Primary Screen; THP-1 LPS/ATP IL-1B secretion, AlphaLISA, 16 h; active compounds read low; activity change, % at 57.5 µM; 360,000 compounds, 4.7% hits; in the data active = activity change below about -50%; inconclusive = mostly about -30% to -49%
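Secreted IL-1B measured by AlphaLISA bead assay after 16 h compound exposure of THP-1 cells; compounds (final up to 57.5 uM) added 1 h before LPS (250 ng/mL) and ATP (1.25 mM) stimulation; lower signal means less secretion.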
Numbers without * were called inactive. Unless noted, calls come from the whole dose curve; as a rule, active = well fitted curve in the direction sought with a large enough effect; inconclusive = small, poorly fitted or top-dose-only effect, or another doubt; inactive = no such curve, though single readings can be large; an effect the other way counts as inactive or inconclusive. % is set by controls: 0 for no effect and ±100 for the full control effect.

For COc1ccc(OC)c(NC(=O)CC2SC(=N)N(c3ccccc3)C2=O)c1 (stereo not given) the results were TDP1 cell CPT 1%, Giardia kill -12, TDP1 cell noCPT -7%, TDP1 inh 0%, ELG1 DNA repair 11% and IL-1B inflam inh -7.
Screening Cc1ccccc1CS(=O)(=O)Cc1ccc(C(=O)NCc2ccc(F)cc2)o1 returned TDP1 cell CPT inconclusive, TDP1 cell noCPT 16µM* and TDP1 inh 0%.
O=C(N/N=C/c1ccccc1O)c1ccc2c(c1)OCO2 was read as TDP1 cell CPT 5.2µM*, Giardia kill -25, TDP1 cell noCPT 4.1µM*, ELG1 DNA repair inconclusive and IL-1B inflam inh 93.
CCCCn1c(N)c(N(CCOC)C(=O)C2CC(=O)N(c3ccc(CC)cc3)C2)c(=O)[nH]c1=O (stereo not given) was read as TDP1 cell CPT -3%, Giardia kill -13, TDP1 cell noCPT 7%, TDP1 inh 0%, ELG1 DNA repair 9% and IL-1B inflam inh -13.
For O=C(Nc1ccncc1)C1CCN(S(=O)(=O)c2c(Cl)cccc2Cl)CC1 the results were TDP1 cell CPT inconclusive, Giardia kill 12, TDP1 cell noCPT 18µM*, TDP1 inh 1%, ELG1 DNA repair -10% and IL-1B inflam inh 21.
Screening CC(C)CC1=NN(C(=O)c2ccncc2)C(O)(C(F)(F)F)C1 (stereo not given) returned TDP1 cell CPT 2.9µM*, Giardia kill 6, TDP1 cell noCPT 3.3µM*, TDP1 inh 1%, ELG1 DNA repair inconclusive and IL-1B inflam inh -11.
O=[N+]([O-])c1ccc(Oc2ccc(/C=N/O)cc2)nc1 was read as TDP1 cell CPT -17%, Giardia kill -15, TDP1 cell noCPT -10%, TDP1 inh 9%, ELG1 DNA repair 36% and IL-1B inflam inh -17.
Screening O=C(CCN1C(=O)[C@@H]2Cc3ccccc3CN2C1=O)NCc1ccc(Cl)cc1 returned TDP1 cell CPT inconclusive, Giardia kill 10, TDP1 cell noCPT inconclusive, TDP1 inh 2%, ELG1 DNA repair 1% and IL-1B inflam inh -14.
`NS(=O)(=O)c1ccc(CCNCc2ccccc2OCc2ccc(F)cc2)cc1` gave TDP1 cell CPT inconclusive, Giardia kill -19, TDP1 cell noCPT 21µM*, ELG1 DNA repair 12µM* and IL-1B inflam inh -90*.
`COc1ccccc1NC(=O)N(C)C[C@@H]1OCc2ccccc2-c2c(n(C)c3ccccc23)C(=O)N([C@H](C)CO)C[C@@H]1C` gave TDP1 cell CPT 21µM*, TDP1 cell noCPT 23µM* and IL-1B inflam inh -30.
Screening NC(=O)c1ccccc1OCC(=O)c1ccc(Cl)cc1 returned TDP1 cell CPT -32%, Giardia kill 9, TDP1 cell noCPT inconclusive, TDP1 inh 4%, ELG1 DNA repair 7% and IL-1B inflam inh -57*.
For O=C(Nc1ccc(-c2csc(Nc3cccc(C(F)(F)F)c3)n2)cc1)c1cc([N+](=O)[O-])cc(C(F)(F)F)c1 the results were TDP1 cell CPT 15µM*, Giardia kill 15, TDP1 cell noCPT 16µM*, TDP1 inh 2%, ELG1 DNA repair inconclusive and IL-1B inflam inh 10.
Screening Cn1c2cc(C#N)sc2c2cnn(Cc3ccccc3F)c(=O)c21 returned TDP1 inh 0%.
Screening CC(NC(=O)Nc1cccc(Cl)c1)C(c1cccs1)N1CCCC1 (stereo not given) returned TDP1 cell CPT -5%, Giardia kill -1, TDP1 cell noCPT inconclusive, TDP1 inh -7%, ELG1 DNA repair -14% and IL-1B inflam inh -54*.
Cc1cnc(C)c(-c2cc(F)cc3c2OC(CNC(=O)c2cc(Cl)ccc2F)C3)n1 (stereo not given) was read as TDP1 cell CPT -3% and TDP1 cell noCPT -9%.
